Source: the supplement of paper PMC6555819

The sequences below were run on VDR:RXRa (NR concentration 270 nM, RXRa partner concentration 90 nM) (assay: PBM binding z-score (relative to random genomic background probes); higher = stronger binding; sequences stand for … in GC…GCGATTGACAGCGTAGAATGAAGG).
Experimental: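 Protein-binding microarray (Agilent 4x180K custom design, double-stranded 60-nt probes: 5' GC cap, 34-nt variable region, 24-nt constant primer region; full probe sequence given). Purified or IVT nuclear receptor:RXRα heterodimers (3:1 NR:RXRα, mostly 270:90 nM) or homodimers were incubated for 1 h in PBS with 2% milk and no ligand, then detected with Alexa488 antibodies. Fluorescence from o1-orientation probes (~5 replicates averaged) was converted to z-scores against 500 random hg19 background probes. Variable regions are seed direct-repeat (DR0–DR5) sites, all their single-nucleotide variants and half-site ablations.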
For CGAACTAGCTCAAAGGACAGTGAAAGGCGACGTA, the PBM binding z-score was -0.564.
ATCGAATGGTCGTGAGGTGAGTATACAGAAAGGC gave a PBM binding z-score of -0.0757.
CCTTACAGGTCAAGGTTATAGCACGGGTGGTACG showed a PBM binding z-score of 3.41.
Work on CTATGTAGGGTAAGGGGGTCATTCAGTTTGAAAG yielded a PBM binding z-score of 7.01.
Sequence TATCCTAGGTCAGATCGGGCCAGTATACGCTATA has a PBM binding z-score of 1.51.
Work on GGAACGAGCGCAAAGTTGATAGCATCTGTCGACG yielded a PBM binding z-score of -0.765.
CGGCCAAGGTCAAAGGTCAGTGAAGAGATGACGG showed a PBM binding z-score of 6.67.
For ATCTGTAGGTTATCGGGTCATTCAGTTTGCGCAT, the PBM binding z-score was 5.17.
ATATGTAGGATATCGGGTCATTCAGTTTGCGCAT showed a PBM binding z-score of 4.94.
With CCTACTGGGGCACGAAAGGTCATTGATTCAGTGA the PBM binding z-score was 4.61.
For CCGAGTAGGTTACGAGGGTGCATTCAGTGCGAAT, the PBM binding z-score was 4.73.
Sequence CTATGTAGGTTCAGGGGGTCATTCAGTTTGAAAG has a PBM binding z-score of 6.91.
For CCTTACGGGTCACGGGGTTATAGCACGACGAGCG, the PBM binding z-score was 5.75.
CGAACTAGGTCACAAGGACAGTGAAGAGGTTGGA showed a PBM binding z-score of 1.83.
ATATGTACGTTAGGGTCATTCAGAAAGTAGGGAA showed a PBM binding z-score of 4.24.
ACTAGCAGGCCAAAGGTCACTCAAGATTAGTCCG was tested, and the PBM binding z-score was 4.05.
For TCGAGTAGGTTACGTGGGCATTCAGGGATGAAGA, the PBM binding z-score was 0.00981.
For CGTCAAAGTTCATGGTAACGTAACAGAAAGCAGC, the PBM binding z-score was 4.33.
ATATATAGGTTAGGGTCATTCAGAAAGTAGGGAA showed a PBM binding z-score of 4.75.
Work on CTATGTAAGTTAAGGGGGTCATTCAGTTTGAAAG yielded a PBM binding z-score of 6.67.
For CGAACTAGGTCAGAACAGGACATTGAAGGATGAT, the PBM binding z-score was 1.59.
In the case of ACTCGGGGGACAAAGGTCAGAGCTACGCCAGTGA, the PBM binding z-score is reported as 4.66.
For CGAACTAGGTCAAAGGATAGTGAAAGGCGACGTA, the PBM binding z-score was 1.12.
In the case of TCTAGGAGGACACGAAGGTCAGAGCTTTCCAGAG, the PBM binding z-score is reported as 2.25.
GATACAGGGTCAGCTAGAGGTCAGAGTATGGAAA showed a PBM binding z-score of 6.14.
ACTAGTTGTTCAGCTGAGGTCACACACAATTCGG showed a PBM binding z-score of 4.06.
Sequence ATCGAAAGGTCGACGAGGTGAGTATGCACCGTTT has a PBM binding z-score of 5.27.
In the case of CCAGACAGGTGAAAGGTAACTCCGTCTGGTACGC, the PBM binding z-score is reported as 0.557.
CCGAGTAGGTTACGAGTGGGCATTCAGTGCGAAT showed a PBM binding z-score of -0.217.
CTTTACGGGTCAAGGTTATAGCACGGGTGGTACG showed a PBM binding z-score of 3.8.
ATATGTAGGTTAGGGGCATTCAGAAAGTAGGGAA was tested, and the PBM binding z-score was 1.44.
CGTCCAAGGTCAATGTTAGGTCAGTGAAAGCATT was tested, and the PBM binding z-score was 4.92.
ATCGAAAGGTCGTGAGGTGAGTTTACAGAAAGGC showed a PBM binding z-score of 4.49.
Sequence CGAACTCGGTCACCAGGACAGTGAAGAGGTTGGA has a PBM binding z-score of 1.87.
With CCTAGTTGGTCAAGGTCTCACACGCTATAGGTAC the PBM binding z-score was 0.578.
Work on CTATGTAGGTTAAGCGGGTCATTCAGTTTGAAAG yielded a PBM binding z-score of 5.74.
CGTGCAAGGTCAGAGAGGTCAGTGAATGCCGAGT was tested, and the PBM binding z-score was 7.22.
GATACAGGGTCAACTAGAGGCCAGAGTATGGAAA showed a PBM binding z-score of 4.98.
With AGTAGCAGGCCAAGGGTCACTCAAGATTAGTCCG the PBM binding z-score was 2.94.
ATCTGTAGGTTAGGGTCATTCAGAAAGTAGGGAA showed a PBM binding z-score of 4.35.
